# Assay outcomes: PubChem, several laboratories
# This is a sample that favours compounds with a hit; in the whole collection about 4.7% have one here.
# rCAG binder – r(CAG) repeat RNA binding. 370,000 tested, 1.3% active. TO-PRO-1 dye displacement fluorescence. inhibition, % at 3 µM;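 active means inhibition above the plate cutoff, the mean of all test compounds on that plate plus 3 SD, cut at about 35% in these data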;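 further: 0% = DMSO alone and 100% = 100 µM mitoxantrone as full dye displacement; higher means more dye released from RNA so lower well fluorescence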
# MPTP block – blocks calcium-induced mitochondrial swelling; isolated mouse mitochondria, Ca2+ swelling absorbance, 30 min; inhibition, % at 10 µM; 360,000 tested, 1.4% active; AID 602449;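 active means inhibition of 50% or more, scaled per plate between neutral and stimulator controls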;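 further: 0% = DMSO wells given calcium and 100% = 1 mM EGTA wells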
# KLK7 zymogen act – proKLK7 (human) activation, primary screen; P49862; purified proKLK7, EDANS-DABCYL substrate fluorescence; 100% is mature enzyme control, 0% vehicle; activation, % at 7 µM; 370,000 tested, 0.9% active; AID 652039;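 active means activation above the mean of all tested compounds plus 3 SD, computed per campaign excluding outliers beyond control limits, cut at about 13% in these data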
# ADAM10 inh – ADAM10 inhibition, QFRET primary screen; recombinant ADAM10, EDANS/DABCYL FRET peptide cleavage, 3 h; AID 720582; inhibition, % at 7 µM; O14672; 370,000 tested, 0.62% active;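 active means inhibition above a per-campaign cutoff equal to the mean of compounds falling between control-based bounds plus 3 SD, cut at about 20% in these data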;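 further: 0% = DMSO wells while the 100% control is not disclosed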
# ADAM17 inh – ADAM17 inhibition, QFRET primary screen | recombinant ADAM17, EDANS/DABCYL FRET peptide cleavage | inhibition, % at 6.95 µM | 370,000 tested, 0.83% active | AID 720648;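 active means inhibition above the mean of compounds lying between control limits plus 3 SD, set per campaign, cut at about 8.5% in these data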;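 further: 0% = DMSO-only wells as the low control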
# Target sequence (P78536 215-824 limits assumed): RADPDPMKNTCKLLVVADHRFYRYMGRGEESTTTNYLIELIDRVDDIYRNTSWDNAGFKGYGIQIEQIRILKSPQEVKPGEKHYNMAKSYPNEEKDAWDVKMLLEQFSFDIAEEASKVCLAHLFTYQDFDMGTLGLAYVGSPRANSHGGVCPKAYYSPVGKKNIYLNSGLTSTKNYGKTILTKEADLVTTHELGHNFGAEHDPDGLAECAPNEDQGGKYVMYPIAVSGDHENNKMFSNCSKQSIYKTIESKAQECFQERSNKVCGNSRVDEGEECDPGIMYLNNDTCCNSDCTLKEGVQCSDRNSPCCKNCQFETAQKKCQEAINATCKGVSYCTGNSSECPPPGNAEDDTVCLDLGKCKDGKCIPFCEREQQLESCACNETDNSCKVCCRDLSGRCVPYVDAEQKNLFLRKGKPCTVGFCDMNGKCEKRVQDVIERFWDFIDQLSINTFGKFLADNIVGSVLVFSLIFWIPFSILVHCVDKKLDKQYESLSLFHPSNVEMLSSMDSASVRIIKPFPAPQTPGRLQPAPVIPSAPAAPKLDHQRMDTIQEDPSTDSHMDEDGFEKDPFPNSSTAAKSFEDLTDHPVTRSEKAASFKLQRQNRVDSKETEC
# Pemphigus Ab inh – human desmoglein-3 autoantibody binding inhibition. DSG3-coupled beads, scFv-anti-DSG3-GFP binding, flow cytometry; hits give low values. binding (percent of control), % at 10 µM. 310,000 tested, 0.48% active. AID 588358;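 active means binding more than 3 SD below its plate's average and above zero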;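 further: hits lower antibody fragment binding to DSG3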
# rCAG binder conf – r(CAG) RNA repeat binding, confirmation; 4,300 tested, 70% active; inhibition, % at 3 µM; TO-PRO-1 dye displacement fluorescence; shares compounds with rCAG binder;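 active means inhibition above a per-plate cutoff, the mean inhibition of sample wells plus 3 SD, cut at about 35% in these data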;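 further: loss of TO-PRO-1 fluorescence as compound displaces dye from 1x1 AA loop RNA; 0% = DMSO only wells and 100% = 100 µM mitoxantrone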
# DNA CAG counter – counter-screen for rCAG RNA binders: DNA CAG dye complex inhibitors. shares compounds with rCAG binder. 4,300 tested, 94% active. d(CAG) DNA oligo TO-PRO-1 dye displacement, fluorescence. inhibition, % at 3 µM. AID 652068;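 active means inhibition above its plate's cutoff, the mean test-well inhibition plus 3 SD, cut at about 4.8% in these data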;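 further: 0% = DNA dye mix with DMSO and 100% = 100 µM mitoxantrone; hits displace the dye from DNA and so lower well fluorescence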
# DNA CAG DR – DNA CAG dye complex inhibition, dose response counter-screen; shares compounds with rCAG binder; DNA CAG/GTC duplex TO-PRO-1 dye displacement fluorescence; IC50, µM; 250 tested, 20% active; AID 686960; in the data active means IC50 below about 10 µM
# Starred values were filed as active, the others as inactive; i = inactive; · = no result given.
SMILES,rCAG binder,MPTP block,KLK7 zymogen act,ADAM10 inh,ADAM17 inh,Pemphigus Ab inh,rCAG binder conf,DNA CAG counter,others
O=C(N/N=C/c1cc(Br)cc([N+](=O)[O-])c1O)c1ccc(NC(=O)c2ccc(F)cc2)cc1,43.2*,17.3,-0.7,11.2,4.1,89.8,78.0*,40.9*,
CSc1cccc(NC(=O)Nc2nc3c(C)cccc3s2)c1,51.5*,17.4,0.3,-5.2,-2.7,99.5,45.0*,34.1*,
CCOC(=O)C1=C(C)N(C[C@@H]2CC[C@@H](Cc3ccc(-c4ccccc4)cc3)O2)C(=O)NC1c1ccc(SCc2ccco2)c([N+](=O)[O-])c1 (some centres undefined),48.7*,2.5,0.2,2.5,0.5,96.9,36.1*,19.0*,
Cc1cc(NC(=O)CSc2ncnc3sccc23)no1,-0.2,0.8,-0.4,-2.6,0.8,104.3,·,·,
Cc1ccc(-c2csc(NC(=O)c3cccc(C)c3)c2C(=O)O)cc1,76.7*,6.6,0.2,-1.3,-4.4,105.6,58.5*,20.9*,
COc1cc(C(=O)NCCNC(=O)c2ccco2)cc(OC)c1OC,45.8*,-1.1,2.2,-26.7,-4.3,106.9,42.6*,12.6*,
O=C(O)Cc1ccc(NC(=O)COc2ccc3ccccc3c2)cc1,5.3,-1.2,0.1,-1.4,-3.4,103.0,·,·,
Cc1ccc(S(=O)(=O)N2[C@@H](c3ccc(Cl)cc3)C(C(=O)O)=CC[C@H]2c2cccs2)cc1,67.2*,-0.7,0.0,5.2,-3.3,100.3,54.0*,16.6*,
Cc1cc(S(=O)(=O)NCc2ccccc2)ccc1OCC(=O)NCc1ccccn1,-0.6,-1.1,0.3,5.1,-0.9,92.6,·,·,
Cc1ccccc1N1CCN(S(=O)(=O)c2nnc(NC(=O)c3ccco3)s2)CC1,43.1*,3.5,0.3,1.4,-3.6,98.7,71.9*,25.7*,DNA CAG DR=i
CCCCCN(CCCCC)C(=O)C(CCC(=O)O)NC(=O)c1ccc(Cl)c(Cl)c1 (centres undefined),53.7*,-2.4,-0.9,0.4,-3.1,111.9,51.6*,11.5*,
COc1ccc(NC(=S)N(Cc2ccc(Cl)cc2)Cc2ccc(C(=O)O)cc2)cc1Cl,59.5*,1.3,-0.2,6.3,-0.4,98.1,60.4*,21.4*,
CCC(=O)NC(NC(=S)Nc1ccc(S(N)(=O)=O)cc1)C(Cl)(Cl)Cl (centres undefined),53.4*,1.3,0.4,0.7,-0.5,110.3,3.9,0.6,
CCn1nc(NS(=O)(=O)c2ccccc2[N+](=O)[O-])c2cc3cccc(C)c3nc21,73.8*,0.1,-0.2,-2.5,-2.2,104.8,54.0*,20.8*,
CC(C)(C)c1ccc(C(=O)CC(Sc2ccc(Cl)cc2)C(=O)O)cc1 (centres undefined),41.1*,-1.9,0.3,-1.1,-0.9,98.5,52.1*,17.7*,
COC(=O)[C@]12C[C@H](CC(=O)NCCCN3CCCC3=O)C(=O)N(Cc3cccc4ccccc34)C1=C[C@H](C(C)C)O[C@@H]2C1CC1,4.8,·,0.1,-4.4,-4.9,·,·,·,
O=C(Cn1nnc(-c2ccccc2)n1)N/N=C/c1cc([N+](=O)[O-])ccc1O,7.5,4.0,-0.6,1.1,0.9,113.1,·,·,
Cc1ccc(S(=O)(=O)N2[C@@H](c3ccc(Cl)c(Cl)c3)C(C(=O)O)=C[C@H]2CC2CCCC2)cc1,87.2*,0.6,-0.8,14.2,3.5,104.7,86.3*,56.8*,
CN(Cc1ccccc1)C(=O)c1cccc(NC(=O)Cc2ccc(NC(=O)C3CCCN(C(=O)C4CCC4)C3)cc2)c1 (centres undefined),1.8,0.4,0.9,2.6,0.3,104.6,·,·,
CC1CCC2(CCC(=O)N2C[C@@H](O)c2ccccc2)CC1 (some centres undefined),·,·,·,-3.3,-4.5,·,·,·,
CCOC(=O)c1c(-c2ccccc2)csc1NC(=O)/C(C#N)=C/c1ccc(O)c(OC)c1,44.7*,12.4,-1.3,4.5,-0.7,·,87.1*,59.7*,
CC(=O)N[C@H](Cc1c[nH]c2ccccc12)C(=O)O,1.0,-2.1,-0.2,8.6,-4.1,95.3,·,·,
CC(C)(C)C(=O)Nc1nc(-c2ccccc2)ns1,-0.9,5.3,0.1,-0.2,4.4,104.1,·,·,
CCn1nc(C)cc1C(=O)N1CCCC(C(=O)c2ccc(OC)cc2C)C1 (centres undefined),-7.3,-1.2,0.3,2.0,-0.5,97.3,·,·,
COC(=O)[C@]12C[C@H](CC(=O)NCc3ccccc3)C(=O)N(CCC3=CCCCC3)C1=C[C@H](C1CCCC1)O[C@@H]2C,2.3,·,0.7,9.2,4.4,·,·,·,
SMILES,rCAG binder,MPTP block,KLK7 zymogen act,ADAM10 inh,ADAM17 inh,Pemphigus Ab inh,rCAG binder conf,DNA CAG counter,others
COc1ccccc1Cc1c(-c2ccco2)nc2c3ccccc3ccn12,11.4,-0.6,-3.0,-54.0,-15.6,·,·,·,
CCCCCCCCCCS(=O)(=O)N/N=C/c1ccccc1OC,3.8,19.8,0.6,4.4,2.7,101.9,·,·,
Cc1ccc2nc(-c3ccc(NS(=O)(=O)c4ccc(F)cc4)cc3)sc2c1,48.0*,24.7,-96.8,i,i,88.6,60.4*,23.8*,
CCn1c2ccccc2c2cc(NC(=O)COC(=O)c3ccc(NC(=O)CC#N)cc3)ccc21,46.7*,-2.0,-1.8,-1.6,-7.2,68.6*,34.6*,21.3*,
O=C(O)COc1ccccc1-c1nc(-c2ccccc2)c(-c2ccccc2)[nH]1,62.6*,0.8,1.2,-302.2,-118.1,110.2,50.9*,13.1*,
COc1ccccc1C=NNC(=O)NN=Cc1ccccc1OC,3.7,-1.8,0.2,-8.3,-2.3,113.8,·,·,
Cc1ccc(S(=O)(=O)NC(=O)C2(C)CCN2C(=O)Cc2ccc(C(C)(C)C)cc2)cc1 (centres undefined),43.0*,0.5,-0.4,0.2,-1.1,·,30.1,7.2*,
COc1ccc(C(=O)Cc2cc3cccc(OC)c3oc2=O)cc1,-1.2,-0.5,1.0,1.7,0.4,119.3,·,·,
CNC[C@@H]1OCc2ccccc2-c2c(n(C)c3ccccc23)C(=O)N([C@@H](C)CO)C[C@@H]1C,5.7,·,-0.1,-8.1,-2.5,·,·,·,
COc1ccc(N=C2NC(=O)/C(=C\c3ccco3)S2)cc1,17.1,0.0,0.0,5.6,0.2,101.5,·,·,
CCOC(=O)[C@@H](NC(=O)/C=C/[C@H]1O[C@@H](n2cc(C)c(=O)[nH]c2=O)C[C@@H]1O)C(C)C,-0.6,-1.1,-1.0,-2.2,0.3,·,·,·,
Cc1nn(Cc2ccccc2)c(C)c1C(=O)N1CCN(S(=O)(=O)/C=C/c2ccccc2)CC1,2.7,-2.6,0.4,-7.7,3.2,·,·,·,
COc1cc(/C=C2\SC(=S)N(Nc3ccccc3)C2=O)ccc1O,27.9,6.6,0.5,14.6,4.4,99.7,·,·,
CCCCc1c(-c2ccccc2OC)ncn1Cc1c(F)cccc1F,1.5,·,-0.6,-4.8,-3.6,·,·,·,
O=[N+]([O-])c1cccc(CSC2=NCCN2S(=O)(=O)c2ccccc2)c1,-1.7,-0.2,0.4,10.9,-1.0,109.5,·,·,
O=C(Nc1cccc(C(=O)O)c1)/C(=C/c1cccc([N+](=O)[O-])c1)NC(=O)c1cccc(Br)c1,46.8*,-1.0,-0.8,-4.9,-3.0,114.6,21.8,4.8*,
